Compound activity as filed in PubChem.
Only some compounds are listed: those with a hit (about 19% of all), similar ones and a draw of the others.
TDP1 cell noCPT – qHTS for Inhibitors of human tyrosyl-DNA phosphodiesterase 1 (TDP1): qHTS in cells in absence of CPT | DT40 Tdp1-/- hTDP1 cells, no CPT, ATP luminescence, 48 h | Potency, µM (top dose mostly 46.2 µM), for the others: top-dose activity change, negative = growth inhibition, usual class: inhibitors | 420,000 compounds, 15% hits | AID 686978, 2013; further: nearly all actives have a fitted effect of over 55% in size
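Chicken DT40 Tdp1-/- cells stably complemented with human TDP1 were seeded at 400 cells/well with DMSO in place of 20 nM camptothecin. After compound pinning, cells grew at least 48 hr at 37 °C; viability read by CellTiter-Glo luminescence.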
HT1080NT lethal – kills 2HG-producing HT-1080-NT fibrosarcoma cells | HT-1080-NT fibrosarcoma viability, CellTiter-Glo ATP luminescence, 48 h | Potency, µM (titrated, usually from 46.1 µM), for the others: at the top dose activity, negative = less viability, most hits filed as cytotoxic | 360,000 compounds, 1.6% hits | AID 686970;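 further: NT is the 2HG producing partner of a matched IDH1 knockdown line; 0% = DMSO-treated cells and -100% = media-only wells without cells; nearly all actives have a fitted effect of over 55% in size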
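A 48-hour cytotoxicity screen used HT-1080-NT cells plated 2 hours before compound delivery. ATP-based CellTiter-Glo luminescence measured viability, normalized to DMSO and no-cell controls.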
TDP1 cell CPT – DT40-hTDP1 cell growth loss with CPT | chicken DT40 Tdp1-/-;hTDP1 cells + 20 nM CPT, ATP luminescence, 48 h | Potency, µM (titrated, usually from 46.2 µM), for inactives: at the highest dose activity change, negative = growth inhibition, most hits filed as inhibitors | 420,000 compounds, 12% hits | AID 686979; further: nearly all actives have a fitted effect of over 55% in size
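Chicken DT40 Tdp1-/- cells complemented with human TDP1, 400 cells/well, exposed to compounds plus 20 nM camptothecin for at least 48 h at 37 C; viability read as ATP content by CellTiter-Glo luminescence.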
KB-3-1 cytotox – kills parental KB-3-1 adenocarcinoma cells; KB-3-1 viability, CellTiter-Glo ATP luminescence, 72 h; Potency, µM (top dose mostly 46.1 µM), usual class: cytotoxic; 400,000 compounds, 1.4% hits; AID 1347075; further: nearly all actives have a fitted effect of over 60% in size
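Multi-concentration cytotoxicity screen in KB-3-1 cells grown in DMEM lacking phenol red with 10% FBS. After 72 h at 37 °C with compound, ATP-dependent luminescence was recorded.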
HT1080 IDH1KD tx – kills HT-1080 cells with IDH1 knockdown; 360,000 compounds, 2% hits; HT-1080 IDH1 knockdown viability, ATP luminescence, 48 h; Potency, µM (titrated, usually from 46.1 µM), without a hit: at the top dose activity, negative = toxicity, actives largely listed as cytotoxic;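 further: 0% = DMSO wells and -100% = cell-free medium wells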
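Knockdown cells (IDH1KD HT-1080) received compounds 2 h after plating at 750 cells/well and were kept 48 h at 37 °C in 5% FBS RPMI. A CellTiter-Glo luminescence read gave % activity for curve fitting.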
KB-V1 cytotox – KB-V1 MDR subline cytotoxicity. KB-V1 MDR cells viability, CellTiter-Glo, 72 h. Potency, µM (series often up to 46.1 µM), hits mostly cytotoxic. 400,000 compounds, 3.4% hits. AID 1347076; further: nearly all actives have a fitted effect of over 60% in size
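KB-V1 cells (P-gp-expressing MDR subline of KB-3-1) in phenol-red-free DMEM with 10% FBS were exposed to library compounds over a concentration series for 72 h at 37 degrees C. Viability read by CellTiter-Glo luminescence; concentration-effect curves fitted after normalization.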
* = called active by the depositor; [ ] = dose if it differs, or a comment. The call rests on the fitted dose curve; in most records, active means well fitted curve in the direction sought with a large enough effect; inconclusive means small, poorly fitted or top-dose-only effect, or another doubt; inactive means no such curve, though single readings can be large; an effect the other way counts as inactive or inconclusive. Unless noted, on the % scale 0 is the no-effect control and ±100 the full control effect; potency means the concentration at half of the fitted maximal effect.

Results for CCn1nc(C)c2c(-c3ccccc3)cc(=O)n(C(C)C(=O)NCCc3ccccc3)c21 (centres undefined) ?
TDP1 cell noCPT: inconclusive; TDP1 cell CPT: 18.4µM*; KB-3-1 cytotox: inactive; KB-V1 cytotox: inactive

How did COc1cc(C2C3=C(COC3=O)Oc3cc4c(cc32)OCO4)cc(OC)c1OC(C)=O (centres undefined) do in these assays?
TDP1 cell noCPT: 0.651µM*; HT1080NT lethal: inconclusive; TDP1 cell CPT: 0.651µM*; KB-3-1 cytotox: 0.231µM*; HT1080 IDH1KD tx: inconclusive; KB-V1 cytotox: 0.651µM*

What do the screens show for `CCOc1ccc(N(CC(=O)NC2CCCC2)S(=O)(=O)c2c(C)noc2C)cc1`?
TDP1 cell noCPT: -26.9%; HT1080NT lethal: 0.0%; TDP1 cell CPT: -28.7%; KB-3-1 cytotox: inactive; HT1080 IDH1KD tx: 5.6%; KB-V1 cytotox: inactive

Results for N#CCC(=O)Nn1c(=S)[nH]c2ccccc2c1=O ?
TDP1 cell noCPT: 10.7%; HT1080NT lethal: 2.7%; TDP1 cell CPT: 14.6%; KB-3-1 cytotox: inactive; HT1080 IDH1KD tx: -0.3%; KB-V1 cytotox: inactive

What do the screens show for `COc1cc(C(=O)NCCCCCCNC(=O)c2cc(OC)c(OC)c(OC)c2)cc(OC)c1OC`?
TDP1 cell noCPT: 0.5%; HT1080NT lethal: 10.2%; TDP1 cell CPT: 11.1%; KB-3-1 cytotox: inactive; HT1080 IDH1KD tx: 11.2%; KB-V1 cytotox: inactive

Results for Cc1ccc(S(=O)(=O)c2cn(CC(=O)Nc3ccccc3C)c3cc4c(cc3c2=O)OCO4)cc1 ?
TDP1 cell noCPT: -3.9%; TDP1 cell CPT: 0.4%; KB-3-1 cytotox: inconclusive; KB-V1 cytotox: inactive

Results for CC[C@]12c3[nH]c4ccc(Cl)cc4c3CCN1C(=O)[C@@H](CC(=O)NCCC1=CCCCC1)C[C@@H]2C(=O)N1CCN(C(=O)C2CC2)CC1 ?
TDP1 cell noCPT: 25.9µM*; HT1080NT lethal: -6.1%; TDP1 cell CPT: inconclusive; KB-3-1 cytotox: inactive; HT1080 IDH1KD tx: -0.1%; KB-V1 cytotox: inactive

What do the screens show for `Cc1cc(=O)oc2cc(OCC(=O)Nc3ccc(S(=O)(=O)N(C)C)cc3)ccc12`?
TDP1 cell noCPT: -14.1%; HT1080NT lethal: 0.0%; TDP1 cell CPT: -14.3%; KB-3-1 cytotox: inactive; HT1080 IDH1KD tx: 3.6%; KB-V1 cytotox: inactive

Results for C=CCN(CC=C)C(=O)C1c2ccccc2Oc2ccccc21 ?
TDP1 cell noCPT: inconclusive; HT1080NT lethal: -0.5%; TDP1 cell CPT: 25.9µM*; KB-3-1 cytotox: inactive; HT1080 IDH1KD tx: -6.7%; KB-V1 cytotox: inactive

How did CC(C)c1ccc(NC(=O)CNS(=O)(=O)c2ccc(F)cc2)cc1 do in these assays?
TDP1 cell noCPT: 11.6µM*; HT1080NT lethal: 9.9%; TDP1 cell CPT: 16.4µM*; KB-3-1 cytotox: inactive; HT1080 IDH1KD tx: -2.9%; KB-V1 cytotox: inconclusive

How did Cn1c(N2CCOCC2)c(/C=N/OC(=O)c2cccnc2Cl)c2ccccc21 do in these assays?
TDP1 cell noCPT: inconclusive; HT1080NT lethal: -16.3%; TDP1 cell CPT: inconclusive; KB-3-1 cytotox: inactive; HT1080 IDH1KD tx: 7.6%; KB-V1 cytotox: inactive

What do the screens show for `COc1ccc(O)c(CN2CCCC(C(=O)Nc3cccc(-n4cccn4)c3)C2)c1` (centres undefined)?
TDP1 cell noCPT: inconclusive; HT1080NT lethal: -0.2%; TDP1 cell CPT: inconclusive; HT1080 IDH1KD tx: 1.5%

Results for Cc1cnc(CNc2ccnc(-c3ccc(C(=O)N(C)C)cc3)n2)cn1 ?
TDP1 cell noCPT: 18.2%; TDP1 cell CPT: -3.6%

What do the screens show for `CC(C)[C@@H]1Cc2[nH]n(C)c(=O)c2[C@H](c2ccc(Cl)cc2)O1`?
TDP1 cell noCPT: -9.4%; HT1080NT lethal: 14.9%; TDP1 cell CPT: 3.9%; KB-3-1 cytotox: inactive; HT1080 IDH1KD tx: 3.5%; KB-V1 cytotox: inactive

Results for CCOc1cccc2cc(-c3csc(NC(=O)CCC(=O)N4CCC(C)CC4)n3)c(=O)oc12 ?
TDP1 cell noCPT: 16.4µM*; HT1080NT lethal: 2.6%; TDP1 cell CPT: inconclusive; KB-3-1 cytotox: inactive; HT1080 IDH1KD tx: 1.5%; KB-V1 cytotox: inactive

How did CC(C)CCn1c(/C=C/c2ccccc2)nc2ccccc21 do in these assays?
TDP1 cell noCPT: 11.6µM*; TDP1 cell CPT: 16.4µM*; KB-3-1 cytotox: inactive; KB-V1 cytotox: inactive

How did CCN(CC)CCNC(=S)Nc1ccc2nc(N3CCN(CC)CC3)cc(C)c2c1 do in these assays?
TDP1 cell noCPT: inconclusive; HT1080NT lethal: -23.7%; TDP1 cell CPT: inconclusive; KB-3-1 cytotox: inactive; HT1080 IDH1KD tx: inconclusive; KB-V1 cytotox: inactive

Results for CCn1c(C)nc2cc(C(=O)N/N=C(\C)c3ccc(OC)cc3O)ccc21 ?
TDP1 cell noCPT: 10.3µM*; HT1080NT lethal: inconclusive; TDP1 cell CPT: 9.2µM*; KB-3-1 cytotox: inactive; HT1080 IDH1KD tx: 14.6µM*; KB-V1 cytotox: inconclusive

What do the screens show for `Cc1cc(CNC(=O)c2ccc(C)c([N+](=O)[O-])c2)c2ccccc2n1`?
TDP1 cell noCPT: 9.2µM*; HT1080NT lethal: 0.6%; TDP1 cell CPT: 13µM*; KB-3-1 cytotox: inactive; HT1080 IDH1KD tx: -10.4%; KB-V1 cytotox: inconclusive

What do the screens show for `O=[N+]([O-])c1ccc(NN=C2CC3CCC2C3)c([N+](=O)[O-])c1` (centres undefined)?
TDP1 cell noCPT: 16.4µM*; HT1080NT lethal: -3.8%; TDP1 cell CPT: 18.4µM*; KB-3-1 cytotox: inactive; HT1080 IDH1KD tx: 9.3%; KB-V1 cytotox: inactive

How did CC(=O)N1CCC(O)(c2ccc3c(c2)OCO3)CC1 do in these assays?
TDP1 cell noCPT: 0.0%; HT1080NT lethal: -9.3%; TDP1 cell CPT: -8.8%; KB-3-1 cytotox: inactive; HT1080 IDH1KD tx: -5.0%; KB-V1 cytotox: inactive

What do the screens show for `COc1cc(C(=O)Oc2ccc3c(OC)c4ccoc4nc3c2OC)cc(OC)c1OC`?
TDP1 cell noCPT: 4.8%[9.04 µM]; TDP1 cell CPT: -8.8%[9.04 µM]

What do the screens show for `Cc1cc(C)c(S(=O)(=O)N2CCCOC2CNC(=O)C(=O)NCc2cccs2)c(C)c1` (centres undefined)?
TDP1 cell noCPT: -23.7%; HT1080NT lethal: -0.7%; TDP1 cell CPT: -1.8%; KB-3-1 cytotox: inactive; HT1080 IDH1KD tx: 3.4%; KB-V1 cytotox: 18.4µM*

What do the screens show for `COc1ccccc1N1CCN(C(=O)c2ccc([N+](=O)[O-])s2)CC1`?
TDP1 cell noCPT: inconclusive; HT1080NT lethal: 2.6%; TDP1 cell CPT: inconclusive; KB-3-1 cytotox: inconclusive; HT1080 IDH1KD tx: 15.4%; KB-V1 cytotox: inconclusive

Results for O=C(c1cc(Cl)cc(Cl)c1)N1CCN(c2cc(C(F)(F)F)nc3ccccc23)CC1 ?
TDP1 cell noCPT: 11.6µM*; HT1080NT lethal: 0.4%; TDP1 cell CPT: 20.6µM*; KB-3-1 cytotox: inconclusive; HT1080 IDH1KD tx: 5.2%; KB-V1 cytotox: inactive

Results for COc1ccc(-n2cc(C(=O)NCCc3ccc(C)cc3)c3ccccc3c2=O)cc1 ?
TDP1 cell noCPT: 20.6µM*; TDP1 cell CPT: inconclusive
